From PubChem BioAssay
Active and inactive are the calls of the source.

Tests used:
[1] = system: PRMT1 (protein arginine N-methyltransferase 1); assay: PRMT1 binders on small-molecule microarrays, primary screen, biochemical, small-molecule microarray, 635 nm fluorescence (AID 1088); details: small-molecule microarray binding, higher = more signal;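 note: binding of Prmt1 protein to compounds spotted on small-molecule microarray slides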
[2] = yeast growth modulation, basal conditions, primary screen, YJM789 clinical isolate, OD600, 24 h (AID 1089);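 note: growth of clinical yeast isolate S. cerevisiae YJM 789 seeded 1000 cells per well; test concentration not given here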; details: S. cerevisiae YJM789 growth, higher = more signal, called active from +8 up or from −8 down
[3] = fission yeast growth modulation, primary screen, strain 972, OD600, 24 h, no modulator (AID 1090);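 note: basal condition with compound alone and no growth modifier present; test concentration not given here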; details: S. pombe 972 growth, higher = more signal, called active from +8 up or from −8 down
[4] = S. cerevisiae growth modulation with rapamycin, primary screen, strain BY4716, OD600, 96 h (AID 1091); details: higher = more signal, called active from +8 up or from −8 down; note: test concentration not given here
[5] = biological target: Torsin-1A-interacting protein 2 (Homo sapiens) (UniProt Q8NFQ8); assay: LULL1 binders on small-molecule microarray, primary screen, cell lysate, human LULL1 lysate, 635/667 nm fluorescence (AID 1092); details: hLULL1 lysate binding, 635 nm fluorescence, higher = more signal;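 note: probe is lysate of COS7 cells overexpressing human LULL1; score merges per-feature 667 nm fluorescence with signal-to-noise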
Sequence of Torsin-1A-interacting protein 2 (Homo sapiens) (Q8NFQ8 whole entry, looked up): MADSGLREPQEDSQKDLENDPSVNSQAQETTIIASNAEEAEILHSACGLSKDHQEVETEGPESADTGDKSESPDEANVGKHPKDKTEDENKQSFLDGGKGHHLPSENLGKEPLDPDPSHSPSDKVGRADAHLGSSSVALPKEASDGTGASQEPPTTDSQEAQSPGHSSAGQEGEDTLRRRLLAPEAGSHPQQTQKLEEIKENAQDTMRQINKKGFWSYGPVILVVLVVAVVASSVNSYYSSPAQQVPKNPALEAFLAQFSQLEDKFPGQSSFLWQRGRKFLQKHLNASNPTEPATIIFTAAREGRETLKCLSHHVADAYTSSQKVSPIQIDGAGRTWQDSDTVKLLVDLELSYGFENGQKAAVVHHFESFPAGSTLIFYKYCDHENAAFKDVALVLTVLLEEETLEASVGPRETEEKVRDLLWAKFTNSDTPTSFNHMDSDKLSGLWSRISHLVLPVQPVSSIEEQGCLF

[6] = E. coli growth modulation, two-sided OD650, primary screen, E. coli filamentation project, strain DRC41, 24 h (AID 1093); details: OD650, 24 h, higher = more signal, called active from +8 up or from −8 down;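 note: MC1000 strain lacking acrAB efflux and sulA so SOS filamentation is blocked; test concentration not given here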
[7] = small-molecule microarray binders of probe aLefty2, primary screen, biochemical, biotinylated probe, 635/667 nm fluorescence (AID 1094); details: higher = more signal;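 note: score merges spot fluorescence near 667 nm with spot signal-to-noise ratio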
[8] = system: Noggin (protein binding on small-molecule microarray); assay: Noggin binders on small-molecule microarray, primary screen, biochemical, 635/667 nm fluorescence (AID 1095); details: 635 nm fluorescence, higher = more signal;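 note: score merges 667 nm feature fluorescence with signal to noise over triplicate slides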
[9] = biological target: Neurogenic locus notch homolog protein 3 (Homo sapiens) (UniProt Q9UM47); assay: NOTCH3 binders on small-molecule microarray, primary screen, biochemical, 635/667 nm fluorescence (AID 1096); details: NOTCH3 binding, 635 nm fluorescence, higher = more signal
Sequence of Neurogenic locus notch homolog protein 3 (Homo sapiens) (Q9UM47 whole entry, looked up): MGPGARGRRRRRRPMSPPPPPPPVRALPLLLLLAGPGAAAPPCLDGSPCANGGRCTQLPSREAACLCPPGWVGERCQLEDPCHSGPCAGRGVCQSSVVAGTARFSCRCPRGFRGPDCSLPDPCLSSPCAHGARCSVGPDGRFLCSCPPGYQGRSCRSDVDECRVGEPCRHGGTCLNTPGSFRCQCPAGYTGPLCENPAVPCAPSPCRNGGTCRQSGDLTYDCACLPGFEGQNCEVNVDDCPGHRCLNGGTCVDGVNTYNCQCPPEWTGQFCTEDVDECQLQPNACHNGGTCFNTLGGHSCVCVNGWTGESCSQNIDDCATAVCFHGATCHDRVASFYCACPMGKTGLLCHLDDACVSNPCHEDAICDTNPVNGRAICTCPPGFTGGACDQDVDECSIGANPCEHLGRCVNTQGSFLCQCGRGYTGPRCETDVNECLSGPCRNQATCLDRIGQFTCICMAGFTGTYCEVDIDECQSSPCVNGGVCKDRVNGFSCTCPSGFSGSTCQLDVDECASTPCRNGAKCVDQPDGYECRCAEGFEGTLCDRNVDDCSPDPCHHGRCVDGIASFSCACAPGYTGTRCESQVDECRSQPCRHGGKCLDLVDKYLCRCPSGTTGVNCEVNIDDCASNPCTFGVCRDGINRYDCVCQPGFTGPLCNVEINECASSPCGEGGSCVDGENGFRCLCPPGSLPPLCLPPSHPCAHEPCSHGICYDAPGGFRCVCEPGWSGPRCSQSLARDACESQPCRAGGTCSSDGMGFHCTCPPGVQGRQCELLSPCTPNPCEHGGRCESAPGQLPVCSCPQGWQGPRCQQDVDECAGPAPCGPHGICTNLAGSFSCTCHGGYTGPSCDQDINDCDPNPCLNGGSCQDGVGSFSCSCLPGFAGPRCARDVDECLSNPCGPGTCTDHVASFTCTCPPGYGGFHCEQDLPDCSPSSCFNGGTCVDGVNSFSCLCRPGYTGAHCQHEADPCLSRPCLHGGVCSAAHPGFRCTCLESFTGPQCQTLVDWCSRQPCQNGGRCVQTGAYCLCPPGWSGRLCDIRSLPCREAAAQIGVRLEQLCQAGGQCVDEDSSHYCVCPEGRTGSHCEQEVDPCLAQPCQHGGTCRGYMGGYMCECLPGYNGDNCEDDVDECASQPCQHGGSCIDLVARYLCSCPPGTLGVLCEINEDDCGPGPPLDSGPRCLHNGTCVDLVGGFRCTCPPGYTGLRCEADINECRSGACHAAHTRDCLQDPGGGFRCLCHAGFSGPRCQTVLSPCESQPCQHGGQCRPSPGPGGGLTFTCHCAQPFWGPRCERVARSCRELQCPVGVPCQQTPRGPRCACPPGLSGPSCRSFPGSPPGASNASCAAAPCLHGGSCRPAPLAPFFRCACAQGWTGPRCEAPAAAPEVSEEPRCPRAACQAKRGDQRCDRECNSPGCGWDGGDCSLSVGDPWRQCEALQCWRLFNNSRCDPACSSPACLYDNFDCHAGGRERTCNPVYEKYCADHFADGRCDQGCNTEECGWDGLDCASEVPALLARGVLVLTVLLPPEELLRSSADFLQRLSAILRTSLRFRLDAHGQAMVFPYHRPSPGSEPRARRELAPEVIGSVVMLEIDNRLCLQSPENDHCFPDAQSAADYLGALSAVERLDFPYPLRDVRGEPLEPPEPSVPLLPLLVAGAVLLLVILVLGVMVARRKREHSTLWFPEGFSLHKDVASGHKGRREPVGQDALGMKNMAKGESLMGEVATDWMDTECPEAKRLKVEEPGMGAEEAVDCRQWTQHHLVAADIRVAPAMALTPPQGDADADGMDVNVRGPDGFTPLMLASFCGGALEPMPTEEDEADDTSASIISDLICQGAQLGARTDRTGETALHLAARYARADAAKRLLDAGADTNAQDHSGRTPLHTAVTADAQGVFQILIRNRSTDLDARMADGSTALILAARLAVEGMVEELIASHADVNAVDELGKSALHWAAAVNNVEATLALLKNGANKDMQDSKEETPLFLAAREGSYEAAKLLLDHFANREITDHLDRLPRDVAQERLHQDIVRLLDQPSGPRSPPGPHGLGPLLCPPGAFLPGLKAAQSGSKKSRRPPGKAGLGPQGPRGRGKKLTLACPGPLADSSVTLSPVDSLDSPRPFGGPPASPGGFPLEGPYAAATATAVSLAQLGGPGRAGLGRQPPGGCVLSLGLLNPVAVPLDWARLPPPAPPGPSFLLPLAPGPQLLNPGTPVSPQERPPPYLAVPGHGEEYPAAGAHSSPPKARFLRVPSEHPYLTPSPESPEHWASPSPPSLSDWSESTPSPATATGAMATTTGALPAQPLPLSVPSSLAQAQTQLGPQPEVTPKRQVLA

[10] = small-molecule microarray binders of probe aEGFR, primary screen, biochemical, biotinylated probe, 635/667 nm fluorescence (AID 1097); details: higher = more signal;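 note: probe is a biotinylated anti-EGFR antibody binding compounds printed on slides; score combines fluorescence near 667 nm and signal to noise of each spot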
[11] = system: Plasmodium falciparum Sir2 (PF13_0152, Sir2A); assay: pfSir2 binders on small-molecule microarrays, primary screen, biochemical, small-molecule microarray, 635 nm fluorescence (AID 1098); details: small-molecule microarray binding, fluorescence 635 nm; higher = more signal;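 note: score merges spot fluorescence intensity with its signal-to-noise ratio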
[12] = small-molecule microarray binders of probe aDKK1, primary screen, biochemical, biotinylated probe, 635/667 nm fluorescence (AID 1099); details: higher = more signal;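 note: score merges 667nm spot fluorescence with signal to noise across triplicate slides; reference of the scale not given here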
[13] = small-molecule microarray binders of probe aCHRDL2, primary screen, biochemical, biotinylated probe, 635/667 nm fluorescence (AID 1100); details: higher = more signal
[14] = splicing luciferase reporter signal modulators, primary screen, spliceosome inhibition project, cell-based, HEK293, splice +/- reporter (AID 1101); details: luminescence, 24 h, higher = more signal, called active from +8 up or from −8 down;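 note: HEK293 cells carrying a splicing-competent luciferase reporter gene; test concentration not given here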
[15] = biological target: Fibroblast growth factor 10 (Homo sapiens) (UniProt O15520); assay: FGF10 binders on small-molecule microarrays, primary screen, biochemical, small-molecule microarray, 635 nm fluorescence (AID 1102); details: FGF10 binding, fluorescence 635 nm, higher = more signal
Sequence of Fibroblast growth factor 10 (Homo sapiens) (O15520 whole entry, looked up): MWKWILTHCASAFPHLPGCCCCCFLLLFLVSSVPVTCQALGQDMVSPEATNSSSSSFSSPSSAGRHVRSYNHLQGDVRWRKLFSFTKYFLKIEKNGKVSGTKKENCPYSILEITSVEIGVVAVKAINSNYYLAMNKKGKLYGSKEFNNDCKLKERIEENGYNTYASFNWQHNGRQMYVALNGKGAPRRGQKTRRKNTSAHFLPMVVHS

[16] = system: glycogen synthase kinase-3 (GSK3A per assay name; protocol says GSK3B); assay: GSK3 binders on small-molecule microarrays, primary screen, biochemical, small-molecule microarray, 635 nm fluorescence, GSK3A (AID 1103); details: small-molecule microarray binding, fluorescence 635 nm; higher = more signal; note: the record names both GSK3A and GSK3B
[17] = biological target: Epidermal growth factor receptor (Homo sapiens) (UniProt P00533); assay: EGFR binders on small-molecule microarrays, primary screen, biochemical, small-molecule microarray, 635 nm fluorescence (AID 1104); details: EGFR binding, higher = more signal;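 note: score merges 667 nm emission intensity with spot signal to noise over triplicate slides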
Sequence of Epidermal growth factor receptor (Homo sapiens) (P00533 whole entry, looked up): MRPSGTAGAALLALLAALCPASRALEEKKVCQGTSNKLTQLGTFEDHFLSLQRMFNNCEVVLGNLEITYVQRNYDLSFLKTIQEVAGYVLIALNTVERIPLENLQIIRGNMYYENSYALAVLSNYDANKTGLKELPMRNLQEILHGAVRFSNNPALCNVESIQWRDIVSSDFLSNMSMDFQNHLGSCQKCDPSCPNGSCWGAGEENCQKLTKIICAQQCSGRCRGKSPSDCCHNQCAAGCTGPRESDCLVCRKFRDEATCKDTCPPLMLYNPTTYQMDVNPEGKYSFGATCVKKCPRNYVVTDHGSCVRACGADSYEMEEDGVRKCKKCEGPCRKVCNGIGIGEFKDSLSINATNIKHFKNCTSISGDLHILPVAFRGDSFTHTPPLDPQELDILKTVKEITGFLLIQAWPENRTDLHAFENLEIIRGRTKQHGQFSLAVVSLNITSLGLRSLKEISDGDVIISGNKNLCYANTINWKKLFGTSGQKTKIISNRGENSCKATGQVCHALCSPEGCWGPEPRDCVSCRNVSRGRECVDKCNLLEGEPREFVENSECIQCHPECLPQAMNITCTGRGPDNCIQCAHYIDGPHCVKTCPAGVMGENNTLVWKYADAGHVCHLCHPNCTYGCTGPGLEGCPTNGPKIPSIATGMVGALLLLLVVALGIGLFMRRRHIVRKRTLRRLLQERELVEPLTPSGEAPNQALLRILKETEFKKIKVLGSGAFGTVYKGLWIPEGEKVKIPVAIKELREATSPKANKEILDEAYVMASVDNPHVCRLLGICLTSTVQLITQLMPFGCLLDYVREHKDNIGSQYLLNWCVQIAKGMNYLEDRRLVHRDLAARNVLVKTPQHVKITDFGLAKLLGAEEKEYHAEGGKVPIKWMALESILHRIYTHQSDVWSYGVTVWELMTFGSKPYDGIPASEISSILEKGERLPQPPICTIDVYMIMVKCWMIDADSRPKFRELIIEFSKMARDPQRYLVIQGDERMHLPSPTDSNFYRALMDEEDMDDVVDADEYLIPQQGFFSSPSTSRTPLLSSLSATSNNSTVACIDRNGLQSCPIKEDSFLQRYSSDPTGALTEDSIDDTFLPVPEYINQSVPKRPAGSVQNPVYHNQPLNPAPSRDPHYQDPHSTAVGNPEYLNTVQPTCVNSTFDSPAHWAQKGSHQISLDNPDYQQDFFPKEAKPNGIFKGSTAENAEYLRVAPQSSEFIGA

[18] = biological target: Follistatin-related protein 3 (Homo sapiens) (UniProt O95633); assay: FSTL3 binders on small-molecule microarrays, primary screen, biochemical, small-molecule microarray, 635 nm fluorescence (AID 1105); details: FSTL3 binding, higher = more signal;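 note: score merges emission near 667 nm and signal to noise per printed spot across three slides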
Sequence of Follistatin-related protein 3 (Homo sapiens) (O95633 whole entry, looked up): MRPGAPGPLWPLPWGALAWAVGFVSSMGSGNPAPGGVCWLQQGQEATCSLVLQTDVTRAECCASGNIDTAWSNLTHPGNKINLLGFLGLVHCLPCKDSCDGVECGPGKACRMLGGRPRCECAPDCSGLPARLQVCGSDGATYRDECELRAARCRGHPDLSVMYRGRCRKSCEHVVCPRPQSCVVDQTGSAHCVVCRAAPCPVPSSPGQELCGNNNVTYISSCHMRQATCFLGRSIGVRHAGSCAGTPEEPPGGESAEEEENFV

[19] = biological target: Dickkopf-related protein 1 (Homo sapiens) (UniProt O94907); assay: DKK1 binders on small-molecule microarrays, primary screen, biochemical, small-molecule microarray, 635 nm fluorescence scan (AID 1106); details: DKK1 binding, higher = more signal;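 note: score merges emission near 667 nm with signal to noise over three replicate slides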
Sequence of Dickkopf-related protein 1 (Homo sapiens) (O94907 whole entry, looked up): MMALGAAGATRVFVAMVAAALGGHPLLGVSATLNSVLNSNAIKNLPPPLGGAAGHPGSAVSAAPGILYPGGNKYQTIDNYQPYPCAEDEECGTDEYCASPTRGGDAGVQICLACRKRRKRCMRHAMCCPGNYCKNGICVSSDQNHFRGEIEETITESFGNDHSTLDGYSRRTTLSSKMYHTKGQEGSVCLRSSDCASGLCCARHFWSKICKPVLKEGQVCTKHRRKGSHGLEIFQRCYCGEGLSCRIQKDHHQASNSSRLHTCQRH

[20] = system: Inhibin beta A chain (activin A); assay: INHBA (activin A) binders on microarrays, primary screen, biochemical, small-molecule microarray, 635 nm fluorescence scan (AID 1107); details: small-molecule microarray binding, higher = more signal;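 note: mouse activin A protein probed at 4.33 µg/mL on printed slides; score merges bound-protein fluorescence near 667 nm with spot signal-to-noise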

Row | SMILES | composite z-score [1] | z-score [2] | z-score [3] | z-score [4] | composite z-score [5] | z-score [6] | composite z-score [7] | composite z-score [8] | composite z-score [9] | composite z-score [10] | composite z-score [11] | composite z-score [12] | composite z-score [13] | z-score [14] | composite z-score [15] | composite z-score [16] | composite z-score [17] | composite z-score [18] | composite z-score [19] | composite z-score [20]
1 | CCOC(=O)C1=C[C@@H](c2ccccc2)N(S(=O)(=O)c2ccc(C)cc2)[C@H]1c1ccc(F)cc1 | 1.56 | 0.575 (inactive) | 2.18 (inactive) | 2.39 (inactive) | 3.06 | -0.382 (inactive) | -0.0141 | 0.512 | 1.09 | 0.0624 | 0.873 | 0.362 | 0.573 | -0.162 (inactive) | 0.635 | 1.29 | 0.158 | 1.04 | 0.675 | 0.589
2 | C=CC[C@]1(C(=O)O)N=C(c2ccc(OCCCO)cc2)O[C@H]1c1ccccc1 | 0.707 | -0.435 (inactive) | -2.83 (inactive) | -1.08 (inactive) | 3.29 | 0.597 (inactive) | -0.0199 | -1.1 | -0.888 | -0.0936 | 1.43 | 0.518 | 0.838 | -0.893 (inactive) | -0.0023 | -0.517 | -1.13 | -1.02 | -0.968 | 0.654
3 | COCCOC(=O)N1C(=O)[C@@]2(c3cc(C#CCNC(N)=O)ccc31)[C@H](C(=O)N1CCCCCCC1)[C@H]1C(=O)O[C@H](c3ccccc3)[C@H](c3ccccc3)N1[C@@H]2c1ccccc1OCCO | 1.2 | 1.42 (inactive) | -0.922 (inactive) | 3.58 (inactive) | 2.05 | -0.698 (inactive) | 0.957 | 0.601 | 1.04 | 0.295 | 0.733 | 1.46 | 0.734 | -0.12 (inactive) | 0.718 | 0.205 | 0.79 | 1.22 | 0.485 | 1.33
4 | Cc1ccc(S[C@]2(C(=O)NCCCN(C)C)CC(=O)N(Cc3ccccc3)[C@@H]2c2ccc(CO)cc2I)cc1 | 0.25 | -1.87 (inactive) | -4.8 (inactive) | 0.768 (inactive) | 2.68 | -0.563 (inactive) | 0.373 | -0.869 | -0.723 | -0.13 | 0.16 | 1.09 | 1.3 | -1.81 (inactive) | -0.347 | -0.753 | -1.12 | -0.575 | -1.37 | 1.35
5 | Cc1cc(C)c(C(O)C2C=CC3C(=O)N(C)C(=O)C3N2N2CCCCC2)c(C)c1 (stereo not given) | 1.54 | -0.133 (inactive) | 1.08 (inactive) | -0.376 (inactive) | 2.99 | -0.587 (inactive) | 0.433 | 0.521 | 1.06 | 0.301 | 1.38 | 0.261 | 1.2 | 1.91 (inactive) | 1.07 | 1.31 | 0.641 | 1.35 | 0.384 | 1.36
6 | C[C@H]1C2[C@H](Cc3ccccc3)NC(=O)[C@]23C(=O)N[C@H](Cc2ccccc2)C(=O)N[C@@H](Cc2ccccc2)C(=O)NC/C=C\C/C=C/C3[C@@H]2O[C@]12C (stereo not given in full) | -0.0599 | -0.371 (inactive) | -0.246 (inactive) | -0.639 (inactive) | 0.168 | 1.25 (inactive) | -0.0882 | -0.152 | 0.367 | -0.113 | 0.0468 | -0.315 | -0.202 | -0.148 (inactive) | 0.345 | -0.256 | -0.228 | 0.223 | 0.409 | 1.16
7 | O=C(CS)NCCCCCNC(=O)[C@H]1C[C@H]2C(=O)N[C@@H](Cc3ccccc3)C(=O)N2[C@H]1c1ccc(O)cc1 | 1.54 | 0.662 (inactive) | -0.982 (inactive) | 1.86 (inactive) | 2.18 | 1.12 (inactive) | -0.107 | 1.48 | 0.781 | 0.178 | 1.26 | 0.27 | 0.299 | -0.876 (inactive) | 0.702 | 1.29 | 0.957 | 0.566 | 1.25 | 0.456
8 | Cc1ccc(S[C@]2(C(=O)O)CC(=O)N(Cc3ccccc3)[C@@H]2c2ccc(CO)cc2)cc1 | 0.191 | -0.179 (inactive) | -2.58 (inactive) | 0.215 (inactive) | 1.88 | 2.49 (inactive) | -0.0953 | -0.674 | -0.0738 | -0.136 | -0.844 | 0.638 | 0.899 | -0.718 (inactive) | -0.0355 | 0.132 | -0.289 | -0.0951 | -0.304 | 1.04
9 | COCCOC(=O)N1C(=O)[C@@]2(c3cc(C#CCC(C(=O)OC)C(=O)OC)ccc31)[C@H](c1ccccc1OCCO)N1[C@H](c3ccccc3)[C@H](c3ccccc3)OC(=O)[C@H]1[C@@H]2C(=O)N1CCCCCCC1 | 1.51 | 1.22 (inactive) | 0.639 (inactive) | 3.35 (inactive) | 3.29 | -0.366 (inactive) | 1.53 | 1.63 | 1.11 | 0.83 | 0.853 | 1.97 | 1.42 | -0.247 (inactive) | 0.834 | 1.29 | 0.852 | 1.56 | 1.4 | 1.61
10 | C=CCNC(=O)[C@H]1[C@@H]2C(=O)O[C@@H](c3ccccc3)[C@@H](c3ccccc3)N2[C@@H](c2ccccc2OCCO)[C@]12C(=O)N(C(=O)OCCOC)c1ccc(C#CCNC(N)=O)cc12 | 1.55 | 0.602 (inactive) | -0.26 (inactive) | 3.16 (inactive) | 2.39 | 2.35 (inactive) | -0.108 | 0.878 | 1.15 | -0.0389 | 1.28 | 0.607 | 0.802 | -0.294 (inactive) | 0.471 | 0.843 | 0.158 | 0.507 | 0.111 | 0.889
